The source of these data is PubChem BioAssay (NCI).

Assay in all cases: NCI-60 one-dose screen, 48 h (100 = growth as untreated, 0 = no growth, -100 = all killed)
What all share (conditions): 10 µM unless noted

Assay [1] relates to NCI-H23 lung.
Assay [2] concerns NCI-H226 lung.
In assay [3] the test system is NCI-H322M lung.
Assay [4] has as its system HOP-62 NSCLC.
The test system of assay [5] is NCI-H460 lung.
The test system of assay [6] is HOP-92 NSCLC.
Assay [7] concerns NCI-H522 lung.
Assay [8] concerns A549/ATCC NSCLC.
In assay [9] the test system is 786-0 renal.
Assay [10] deals with COLO 205 colon.
The test system of assay [11] is DU-145 prostate.
Assay [12] relates to K-562 leukemia.
Assay [13] has as its system MALME-3M melanoma.
For assay [14], the system named is MDA-MB-231 breast.
Assay [15] deals with RXF 393 renal.
Assay [16] concerns SF-268 CNS.
Assay [17] concerns SF-295 CNS.
For assay [18], the system named is SF-539 CNS.
In assay [19] the test system is UACC-257 melanoma.
Assay [20] has as its system M14 melanoma.

About 83,000 compounds went through this panel and 20% of them were active in at least one assay; those are over-represented in the sample as a whole.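 48-hour exposure, single concentration, 96-well plates; percent growth endpoint where 0 means no net growth. Active: below 10.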 Values without a mark were called inactive. Active and inactive are the calls of the source.

As to `O=C1NC(=C(Cl)Cl)/C(=N/S(=O)(=O)NCCc2c[nH]c3ccccc23)N1`, the growth in assay [1] was 97.4%; in [2], 86%; in assay [3] it was 27.7%; in assay [4], 56.9%; in assay [5] it was 66.8%; in [6], 39%. Besides, the growth is 17.2% in assay [7]; 99.3% in [8]; 66.5% in assay [9]; 110% in assay [10]; 92.3% in [11]; 55% in [12]. Also, the growth is 70% in [13]; 44.8% in assay [14]; 81.9% in [15]; 21.4% in assay [16]; 98.7% in [17]; 25.1% in assay [18]. For the same compound, the results for the growth in [19] and in assay [20] were 73.9% and 83.8%, respectively.

`CCCNc1nc2ccccc2c2c(=O)c3cccc(Cl)c3sc12`: the growth in assay [1] is 74.1%; in assay [2], 84.9%; in assay [3] it was 89.6%; in assay [4], 88.3%; in assay [5], 78.7%; in [6] it was 89.5%. In addition, the growth was 82.3% in [7]; 94% in assay [8]; 110% in assay [9]; 94.7% in assay [10]; 98.2% in [11]; 86% in assay [12]. Besides, the growth was 81.9% in assay [13]; 105% in [14]; 98.5% in [15]; 101% in assay [16]; 98.8% in [17]; 110% in assay [18]. Also, the growth in assay [19] was 107%; in [20], 101%.

In the case of `O=C(O)c1cn(C2CC2)c2cc(N3CCN(C(=O)N/N=C/c4ccccc4)CC3)c(F)cc2c1=O`, the growth in assay [1] was 97.1%; in [2], 88%; in [3], 100%; in assay [4] it was 107%; in assay [5], 109%; in assay [6], 89%. For the same compound, the growth is 78% in assay [7]; 106% in [8]; 93.6% in [9]; 114% in [10]; 104% in assay [11]; 89.1% in assay [12]. Besides, the growth is 92.9% in assay [13]; 120% in assay [14]; 104% in assay [15]; 96.8% in [16]; 106% in [17]; 110% in assay [18]. Moreover, the growth was 89.3% in [19] and 108% in assay [20].

For the compound `COc1ccc(Cc2nnc(Nc3nc4ccccc4s3)s2)cc1`, the growth in assay [1] was 93%; in assay [2] it was 98.3%; in [3] it was 89.1%; in [4] it was 108%; in assay [5], 102%; in assay [6], 85%. Moreover, the growth was 100% in assay [7]; 99.4% in assay [8]; 98.1% in assay [9]; 111% in assay [10]; 109% in assay [11]; 64.8% in assay [12]. Further, the growth in assay [13] is 100%; in [14], 98%; in [15] it was 97.8%; in assay [16], 103%; in assay [17], 92.9%; in assay [18], 93.9%. The growth in assay [19] is 99.9%; in [20], 102%.

As to `COc1ccc(/C=C/C(=O)c2cc3c(N)c(C(=O)Nc4ccccc4C)sc3nc2C)cc1`, the growth in [1] is 36.1%; in [2], 53.3%; in assay [3], 35.7%; in [4], 32.6%; in [5] it was 1.23% (active); in assay [6] it was 79.2%. The growth was -28.4% (active) in [7]; 20.1% in [8]; 21.3% in assay [9]; -30.3% (active) in [10]; 13% in [11]; 15.3% in [12]. In addition, the growth in assay [13] was 51.7%; in [14], 15.5%; in assay [15], -23.1% (active); in assay [16], 32.3%; in assay [17], 14.2%; in [18], -38.2% (active). Also, the figures for the growth in [19] and in [20] were 64.8% and 3.29% (active), respectively.

Regarding `O=C(Nc1ccc(F)cc1)Nc1ccccc1CNc1nc(Nc2ccc(OCCN3CCCC3)cc2)ncc1Cl`, the growth in assay [1] was 60.8%; in assay [2] it was 99.1%; in assay [3], 89.1%; in [4], 51.3%; in assay [5] it was 9.85% (active); in assay [6] it was 52.2%. In addition, the growth in [7] was 37%; in [8], 38.2%; in assay [9], -16.3% (active); in assay [10] it was 0.109% (active); in [11], 47%; in [12] it was 2.99% (active). Moreover, the growth was -29.3% (active) in assay [13]; -30.9% (active) in [14]; -50% (active) in assay [15]; 56.5% in assay [16]; 82.3% in assay [17]; -74.7% (active) in assay [18]. For the same compound, the values for the growth in [19] and in assay [20] were 5.96% (active) and -39.2% (active), respectively.

In the case of `CCOc1ccc(/C=N\N=C\c2ccc(OCC)cc2)cc1`, the growth in [1] was 79.5%; in assay [2], 89.1%; in [3], 99.1%; in assay [4], 93%; in [5] it was 51.7%; in assay [6], 84.4%. In addition, the growth in assay [7] was 51.9%; in [8], 94.2%; in assay [9], 105%; in assay [10] it was 96.6%; in [11], 17%; in [12], 86.7%. For the same compound, the growth was 115% in assay [13]; 83.6% in assay [14]; 84.9% in assay [15]; 94% in [16]; 95.9% in [17]; 96.4% in assay [18]. For the same compound, the growth in [19] is 99%; in assay [20], 85.3%.

As for `O[C@@H](c1cc(C(F)(F)F)nc2c(C(F)(F)F)cccc12)[C@H]1CCCCN1`, the growth was 81.5% in [1]; 94.6% in assay [2]; 71.5% in assay [3]; 56.1% in assay [4]; 35.6% in [5]; 12.3% in assay [6]. Besides, the growth in assay [7] is 40%; in assay [8], 66%; in assay [9], 46.3%; in assay [10] it was 67.9%; in assay [11], 65.8%; in assay [12], 15.8%. In addition, the growth in assay [13] was 99%; in assay [14], 14.5%; in [15], 55.2%; in [16], 54.7%; in assay [17], 95.7%; in assay [18] it was 85.6%. In addition, the growth in assay [19] is 65.5%; in assay [20], 71.6%.
